This note sets out measurements from PubChem BioAssay (NCATS).

Each structure is given as a SMILES string. Where “and” joins values, the source holds several entries; their conditions need not be identical. Equal values may be shown once. Inconclusive results are not listed. Values without a mark were called inactive. Calls of active or inactive are those of the source. The call rests on the fitted dose curve; in most records, active means well fitted curve in the direction sought with a large enough effect; inconclusive means small, poorly fitted or top-dose-only effect, or another doubt; inactive means no such curve, though single readings can be large; an effect the other way counts as inactive or inconclusive.

The target in assay [1] is Cellular tumor antigen p53 (Homo sapiens) (UniProt P04637). The experiment in a line: Primary qHTS for small molecule compounds that upregulate eGFP-tagged delta133p53alpha (in N-terminal) cells. (AID 2060322). Further: nearly all actives have a fitted effect of over 75% in size. Further: potency means the concentration at half of the fitted maximal effect.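 On activation: cells pre-induced with doxycycline then dosed without doxycycline; series mostly up to about 56 µM; 0% = DMSO vehicle and 100% = reference activator.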 Conditions: NCI-H358 eGFP-delta133p53alpha fluorescence, 24 h; activation: hits give high values. Summed up:
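NCI-H358 cells pre-induced 24 h with 10 ng/ml doxycycline for eGFP-delta133p53alpha, plated dox-free and exposed 24 h at 37C to titrated compounds. Fixed, Hoechst-stained; gated GFP peak intensity by laser scanning cytometry, normalized to DMSO (0%) and 57.5 uM 5-azacytidine (100%).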
For orientation: In qHTS, concentration-response curves come from the screen itself.

In assay [2] the target is Aldehyde dehydrogenase, mitochondrial (Homo sapiens) (UniProt P05091). Nature of the assay: qHTS for Inhibitors of the Aldehyde Dehydrogenase Family (ALDH2) Primary screen (AID 2061308).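 Further: plate controls were vehicle for no effect and reference inhibitor for full effect; nearly all actives have a fitted effect of over 55% in size.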
Assay [3] deals with Retinaldehyde dehydrogenase 3 (Homo sapiens) (UniProt P47895). Nature of the assay: qHTS for Inhibitors of the Aldehyde Dehydrogenase Family (ALDH1A3) Validation screen (AID 2061312). Further: on the % scale 0 is the no-effect control and ±100 the full control effect; nearly all actives have a fitted effect of over 45% in size.
Assay [4] shares this target. The experiment in a line: qHTS for Inhibitors of the Aldehyde Dehydrogenase Family (ALDH1A3) Primary screen (AID 2061315).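 Further: plate controls were DMSO vehicle for no effect and reference inhibitor for full effect.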
The nature of assay [5]: BET inhibitor-based combinations targeting novel dependencies in MECOM-rearranged (r) AML: SET-2 cell line (AID 2202231). Further: nearly all actives have a fitted effect of over 35% in size. Further: potency means the concentration at half of the fitted maximal effect.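 On viability: plate controls were DMSO treated cells for no effect and wells without cells for full effect.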 The following applies: SET-2 AML cells viability, CellTiter-Glo luminescence, 48 h; viability: hits give low values, concentration not given here. An outline of the steps:
(§1)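 A 48 hr incubation preceded viability reading by CellTiter-Glo, with 15 min room-temperature development. Dose series had 11 points; normalization used DMSO and empty wells; AUC was computed and mean-centered per line as Z-AUC.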
For orientation: Cellular ATP, detected with luciferase, serves as a proxy for viable cell number.

A short description of assay [6]: BET inhibitor-based combinations targeting novel dependencies in MECOM-rearranged (r) AML: OCI-AML3 cell line (AID 2202232). Further: nearly all actives have a fitted effect of over 35% in size. Further: potency means the concentration at half of the fitted maximal effect. The following applies: Potency: OCI-AML3 viability. An outline of the steps:
as §1

Assay [7] in a line: BET inhibitor-based combinations targeting novel dependencies in MECOM-rearranged (r) AML: MV-4-11 cell line (AID 2202233). Further: nearly all actives have a fitted effect of over 45% in size. Further: potency means the concentration at half of the fitted maximal effect. Summed up: (§2)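 Each compound is tested in an 11-point concentration series against 500 seeded cells/well for 48 hr. The luminescent viability signal is normalized to DMSO and blank wells, then reduced to AUC and a cell-line-centred Z-AUC.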
The nature of assay [8]: BET inhibitor-based combinations targeting novel dependencies in MECOM-rearranged (r) AML: HNT-34 cell line (AID 2202234). Further: nearly all actives have a fitted effect of over 35% in size. Further: potency means the concentration at half of the fitted maximal effect. An outline of the steps:
as §2

A short description of assay [9]: BET inhibitor-based combinations targeting novel dependencies in MECOM-rearranged (r) AML: UCSD-AML1 cell line (AID 2202235). Further: nearly all actives have a fitted effect of over 40% in size. Further: potency means the concentration at half of the fitted maximal effect. Summed up:
as §2

A short description of assay [10]: BET inhibitor-based combinations targeting novel dependencies in MECOM-rearranged (r) AML: AML-191 cell line (AID 2202236; further: nearly all actives have a fitted effect of over 35% in size; further: potency means the concentration at half of the fitted maximal effect). Summed up: as §1
Assay [11] is described as follows: BET inhibitor-based combinations targeting novel dependencies in MECOM-rearranged (r) AML: AML-194 cell line (AID 2202237; further: nearly all actives have a fitted effect of over 40% in size; further: potency means the concentration at half of the fitted maximal effect). An outline of the steps: as §1

Sequence of Cellular tumor antigen p53 (Homo sapiens) (P04637 whole entry, looked up): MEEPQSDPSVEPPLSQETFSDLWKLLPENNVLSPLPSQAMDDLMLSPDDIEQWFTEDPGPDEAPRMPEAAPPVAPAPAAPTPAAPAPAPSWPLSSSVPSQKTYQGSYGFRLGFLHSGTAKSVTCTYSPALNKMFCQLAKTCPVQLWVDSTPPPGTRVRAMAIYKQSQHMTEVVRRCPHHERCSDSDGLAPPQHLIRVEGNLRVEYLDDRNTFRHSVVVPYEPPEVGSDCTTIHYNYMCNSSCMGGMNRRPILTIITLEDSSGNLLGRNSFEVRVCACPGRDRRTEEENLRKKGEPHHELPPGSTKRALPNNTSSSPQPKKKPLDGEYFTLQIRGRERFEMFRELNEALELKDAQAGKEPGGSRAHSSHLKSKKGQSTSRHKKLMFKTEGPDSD

Broadly, the viability is a read-out of living cells in per cent, often relative to untreated cells. On to `COc1cc2c(cc1OC)CN(CCc1ccc(NC(=O)c3cccc4c(=O)c5cccc(OC)c5[nH]c34)cc1)CC2`, for which the activation in assay [1] is -17.9%. The Potency result in assay [2], in assay [3], in assay [4], in [6], in assay [7] and in assay [8] was “inactive” in each case. The Potency entry in assay [9], in assay [10] and in assay [11] was “inactive” in each case. Moreover, the viability in assay [5] is 111%.

With `OC[C@H]1O[C@@H](Oc2cc(O)cc(/C=C/c3ccc(O)cc3)c2)[C@H](O)[C@@H](O)[C@@H]1O`, the activation in [1] was -6.21%. Moreover, the Potency entry in assay [2], in assay [3], in assay [4], in assay [6], in assay [7] and in [8] was “inactive” each time. Also, the Potency entry in [9], in [10] and in assay [11] was “inactive” throughout. Also, the viability in [5] is 115%.

Turning to `Cc1nc(Nc2n[nH]c3c2CN(C(=O)N[C@H](CN(C)C)c2ccccc2)C3(C)C)c2sccc2n1`, the Potency in assay [1] is 10700 nM (active); in assay [5], 1480 nM (active); in assay [6], 468 nM (active); in assay [7], 23.5 nM (active); in assay [8], 1180 nM (active); in [9] it was 148 nM (active). Also, the results for the Potency in [10] and in assay [11] were 1180 nM (active) and 1660 nM (active), respectively. Also, the Potency result in assay [2], in assay [3] and in assay [4] was “inactive” throughout.

`COc1ccc(N2CCOCC2)c2sc(NC(=O)N3CCC(C)(O)CC3)nc12`: the activation in assay [1] was -5.25%. Moreover, the Potency entry in assay [2], in assay [3] and in assay [4] was “inactive” in each case.

For the molecule `O=C(c1ccc(C(=O)N2CCC(N3CCCC3)CC2)c(Nc2ccccc2)c1)N1CCC(N2CCCC2)CC1`, the activation in assay [1] is 3.03% and -7.82%. Besides, the Potency entry in assay [2], in [3], in assay [4], in assay [6], in assay [8] and in assay [9] was “inactive” each time. Moreover, the Potency result in [10] was “inactive”. In assay [5], the viability was 111%. Besides, the Potency in assay [7] was 9340 nM (active).

In the case of `O=C(Nc1ccc(S(=O)(=O)Nc2ccccc2Cl)c(Cl)c1)c1ccccn1`, in [1], the activation was 15.8%. Further, the Potency result in [2], in assay [3] and in assay [4] was “inactive” in each case.

On to `Cc1c(C(=O)Nc2ccc(N3CC(C)OC(C)C3)nc2)cccc1-c1ccc(OC(F)(F)F)cc1` (centres undefined), for which the activation in assay [1] was 20%. Besides, the Potency entry in [2], in [3] and in assay [4] was “inactive” in each case.

For the molecule `NS(=O)(=O)OC[C@@H]1C[C@@H](n2ccc3c(N[C@H]4CCc5ccccc54)ncnc32)C[C@@H]1O`, in [1], the activation is -7.64% and -2.39%. Moreover, the Potency result in [2], in assay [3] and in assay [4] was “inactive” each time. The Potency is 525 nM (active) in assay [5]; 372 nM (active) in [6]; 209 nM (active) in [7]; 372 nM (active) in assay [8]; 590 nM (active) in assay [9]; 934 nM (active) in assay [10]. The Potency in [11] was 934 nM (active).

Regarding `C[C@]12CC[C@@H]3c4ccc(OC(=O)c5ccccc5)cc4CC[C@H]3[C@@H]1CC[C@@H]2O`, the activation in [1] is 14.3%. Besides, the Potency result in assay [2], in [3] and in [4] was “inactive” throughout.

As to `CC(=O)[C@H]1CC[C@H]2[C@@H]3C=CC4=CC(=O)CC[C@@]4(C)[C@@H]3CC[C@]12C`, the activation in assay [1] was -8.47% and 12.4%. Also, the Potency entry in [2], in assay [3] and in assay [4] was “inactive” each time.

In the case of `O=C(NCc1ccc(F)cc1)C(=O)c1c[nH]c2ccccc12`, the activation in [1] was 5.73%. Further, the Potency entry in assay [2], in [3] and in assay [4] was “inactive” in each case.

With `Cc1cccc2c1CC[C@H](CN1CCC(c3c(Cl)cccc3Cl)CC1)C[C@@H]2O`, the activation in [1] is 11.9% and -7.16%. For the same molecule, the Potency result in assay [2], in assay [3] and in [4] was “inactive” in each case.

Consider `COc1cc2nc(C3CC3)nc(N3CCN(c4ccccc4OC)CC3)c2cc1OC`, for which the Potency in assay [1] was 16900 nM (active). Moreover, the Potency entry in assay [2], in assay [3] and in assay [4] was “inactive” throughout.

For the molecule `CN(C)CCOc1cc(NS(=O)(=O)c2c(Cl)cc(C(F)(F)F)cc2Cl)ccc1Cl`, the activation in assay [1] is 0.477%. For the same molecule, the Potency result in [2], in assay [3] and in [4] was “inactive” each time.

Consider `CCC(C(C)O)n1ncn(-c2ccc(N3CCN(c4ccc(OCC5COC(Cn6cncn6)(c6ccc(F)cc6F)C5)cc4)CC3)cc2)c1=O` (centres undefined), for which the activation in assay [1] was 5.25%. Further, the Potency result in assay [2], in [3] and in assay [4] was “inactive” in each case.

For the molecule `CCCC1(c2ccccc2)NC(=O)N(CC(=O)N(C)Cc2c(F)cccc2Cl)C1=O` (centres undefined), the activation in [1] is 4.3%. Further, the Potency result in assay [2], in assay [3] and in assay [4] was “inactive” in each case.

Turning to `CC(C)CCNc1ncccc1C(=O)N1CCN(Cc2ccccc2)CC1`, in [1], the activation is -4.3%. Moreover, the Potency result in assay [2], in [3] and in assay [4] was “inactive” in each case.

With `CNC(=O)COC(=O)NCCC1CCN(c2cccc(C)n2)CC1`, in assay [1], the activation is 6.21%. The Potency entry in assay [2], in [3] and in assay [4] was “inactive” in each case.

On to `CCC(C)(Oc1ccc(C2(c3ccc(OC(C)(CC)C(=O)O)cc3)CCCCC2)cc1)C(=O)O` (centres undefined), for which, in assay [1], the activation was -25.7% and 13.4%. Moreover, the Potency result in assay [2], in assay [3], in [4], in assay [6], in [7] and in [8] was “inactive” in each case. Further, the Potency entry in assay [9], in assay [10] and in [11] was “inactive” in each case. The viability in assay [5] was 114%.

In the case of `CC(C)N(C[C@H]1O[C@@H](n2cnc3c(N)ncnc32)[C@H](O)[C@@H]1O)C1CC(CCc2nc3ccc(C(C)(C)C)cc3[nH]2)C1` (some centres undefined), the activation in assay [1] was 15.8% and 10%. In addition, the Potency entry in assay [2], in [3], in assay [4], in [6], in [8] and in [9] was “inactive” each time. In addition, the Potency result in assay [10] and in assay [11] was “inactive” each time. For the same molecule, the viability in assay [5] is 125%. The Potency in assay [7] is 6610 nM (active).

On to `c1cc(Nc2cc(C3CC3)[nH]n2)nc(Nc2ccc3nc[nH]c3c2)n1`, for which the Potency was 849 nM (active) in assay [1]; 662 nM (active) in assay [5]; 263 nM (active) in assay [6]; 52.5 nM (active) in [7]; 263 nM (active) in [8]; 332 nM (active) in assay [9]. In addition, the Potency is 235 nM (active) in assay [10] and 372 nM (active) in [11]. Further, the Potency result in [2], in assay [3] and in [4] was “inactive” each time.
